Bioassay records (PubChem)
Only some compounds are listed: those with a hit (about 1.2% of all), similar ones and a draw of the others.
FAS TE block: inhibitors of human fatty acid synthase thioesterase domain; actives 0.67% (n = 360,000); inhibition, % at 15 µM; recombinant FAS-TE, OMFH fluorogenic substrate, fluorescence endpoint; AID 602261; P49327;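 active = compounds whose normalised, plate-corrected inhibition of enzyme fluorescence in the single-dose primary screen is 50% or more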;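 note: 0% = DMSO with enzyme and 100% = substrate without enzyme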
p97 ATPase inh: blocks human p97 ATPase activity. P55072. recombinant p97 ATPase, Kinase-Glo ATP luminescence, 3 h. inhibition, % at 8 µM. actives 0.42% (n = 220,000); in the data active = inhibition above about 15%;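 note: 0% = DMSO vehicle and 100% = wells lacking enzyme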
PKD1 kinase inh: blocks activity of human protein kinase D1. AID 797. inhibition, % (test concentration not listed). PKD1 kinase fluorescence polarization assay. actives 0.056% (n = 200,000). Q15139; in the data active = inhibition above about 50%
SUMO HTRF inh: blocks human SUMOylation mediated by UBC9. inhibition, % at 35 µM. P63279. HTRF SUMOylation assay, SAE1/SAE2 + UBC9, in vitro. actives 0.36% (n = 290,000); in the data active = inhibition above about 50%, passing the limit was not always enough
DTT redox prof: compounds producing H2O2 with reducing agent – biochemical, NIH compound library profiling, artefact control for MLSCN library redox annotation, primary screen; DTT-dependent redox cycling H2O2, phenol red/HRP absorbance; 100% = 100 µM peroxide control, 0% = buffer; activation, % at 10 µM; actives 0.03% (n = 200,000); AID 878;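 active = activation of at least 50% relative to the plate's high and low controls in the primary single-dose screen; inactive = activation below 50%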;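 note: compound incubated with DTT at 0.8 mM final as the reducing agent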
Furin inh: human furin inhibition. P09958. purified furin, fluorogenic substrate cleavage. inhibition, % at 20 µM or 30 µM. actives 0.061% (n = 220,000). AID 463115; in the data active = inhibition above about 25%
FAS-TE conf: FAS thioesterase (human) inhibition, confirmation; AID 624325; inhibition, % at 15 µM; actives 45% (n = 2,300); shares compounds with FAS TE block; recombinant FAS-TE, OMFH fluorogenic substrate, fluorescence;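 active = compounds inhibiting the enzyme by at least 50% at 15 µM in any one of the replicates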;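 note: 0% = enzyme with DMSO only and 100% = wells lacking enzyme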
Active calls of the source: *; x = no result given.

SMILES | FAS TE block | p97 ATPase inh | PKD1 kinase inh | SUMO HTRF inh | DTT redox prof | Furin inh | FAS-TE conf
Cc1ccc(NC(=O)CCNC(=O)N2C[C@H]3C[C@@H](C2)c2cccc(=O)n2C3)c(C)c1 | -2.0 | x | x | 13.5 | x | x | x
COc1ccc(-n2nnnc2C(c2cccc3ccccc23)N2CCC3(CC2)C(=O)NCN3c2ccccc2)cc1 (stereo not given) | 83.9* | x | x | x | x | x | 16.5
CCOC(=O)[C@]12Cc3cc(OC)ccc3[C@H]1N(C1CCCCC1)C(=O)c1ccccc12 | 77.4* | x | x | x | x | x | 71.9*
CC(C)n1c(=O)c(C=Nc2ccc(S(N)(=O)=O)cc2)c(O)n(Cc2ccco2)c1=O | -7.8 | 5.4 | 0.9 | 31.9 | -0.1 | 13.4 | x
COc1cccc2c1C(=O)c1c(O)c3c(c(O)c1C2=O)CC(O)(C(C)=NO)CC3OC1CC(N)C(O)C(C)O1 (stereo not given) | -109.3 | x | x | x | x | x | x
CCOC(=O)[C@]12Cc3cc(Cl)ccc3[C@H]1N(C1CCCCC1)C(=O)c1ccccc12 | 76.8* | x | x | x | x | x | 70.8*
CN1CCCCC1Cc1ccccc1 (stereo not given) | -2.9 | x | x | x | x | x | x
O=C1NCN(c2ccccc2)C12CCN(C(c1cccc3ccccc13)c1nnnn1Cc1ccccc1)CC2 (stereo not given) | 79.1* | x | x | x | x | x | 4.0
CCCCn1nnnc1C(c1cccc2ccccc12)N1CCC2(CC1)C(=O)NCN2c1ccccc1 (stereo not given) | 21.9 | x | x | x | x | x | x
Cc1cccc(NP2(=O)NCCCN2)c1 | -5.1 | x | x | x | x | x | x
O=C1NCN(c2ccccc2)C12CCN(C(c1nnnn1-c1ccc3c(c1)OCCO3)C1CC1)CC2 (stereo not given) | 14.2 | x | x | x | x | x | x
O=C1NCN(c2ccccc2)C12CCN(C(c1ccccc1)c1nnnn1-c1ccc3c(c1)OCCO3)CC2 (stereo not given) | 20.1 | x | x | x | x | x | x
O=C1NCN(c2ccccc2)C12CCN(C(c1cccc3ccccc13)c1nnnn1-c1ccc3c(c1)OCCO3)CC2 (stereo not given) | 87.5* | x | x | x | x | x | 8.2
O=C1NCN(c2ccccc2)C12CCN(C(c1cc3ccccc3o1)c1nnnn1-c1ccc3c(c1)OCCO3)CC2 (stereo not given) | 74.2* | x | x | x | x | x | 21.1
O=c1[nH]c2ccccc2n1C1CCN(C(c2cccs2)c2nnnn2-c2ccc3c(c2)OCCO3)CC1 (stereo not given) | 63.1* | x | x | x | x | x | 14.8
O=C(Cc1ccccc1)OCC(=O)N1CCN(S(=O)(=O)c2ccc(Cl)cc2)CC1 | -1.4 | x | x | x | x | x | x
CCCCCN1C(=O)c2cc(OC)ccc2[C@@]2(C(=O)OCC)Cc3cc(Cl)ccc3[C@@H]12 | 85.3* | x | x | x | x | x | 11.4
CC(C)(C)n1nnnc1C(c1cccc2ccccc12)N1CCC2(CC1)C(=O)NCN2c1ccccc1 (stereo not given) | 76.8* | x | x | x | x | x | 19.1
CCOC(=O)[C@]12Cc3cc(OC)ccc3[C@H]1N(C)C(=O)c1ccccc12 | -6.2 | x | x | x | x | x | x
COc1ccc(C(c2nnnn2-c2c(C)cccc2C)N2CCC(n3c(=O)[nH]c4ccccc43)CC2)cc1 (stereo not given) | 62.5* | x | x | x | x | x | 35.4*
COC(=O)C1(C(=O)O)Cc2cc([N+](=O)[O-])ccc2N2CCCC21 (stereo not given) | 3.5 | x | x | 16.7 | x | x | x
O=C1NCN(c2ccccc2)C12CCN(C(c1cccs1)c1nnnn1-c1ccc3c(c1)OCCO3)CC2 (stereo not given) | 61.9* | x | x | x | x | x | 22.3
CCOC(=O)[C@]12Cc3cc(C)ccc3[C@H]1N(C)C(=O)c1ccccc12 | 5.5 | x | x | x | x | x | x
COc1cccc(C(c2nnnn2-c2ccc3c(c2)OCCO3)N2CCC(n3c(=O)[nH]c4ccccc43)CC2)c1OC (stereo not given) | 71.7* | x | x | x | x | x | 0.5
Cc1cccc(C)c1-n1nnnc1C(c1ccccc1)N1CCC2(CC1)C(=O)NCN2c1ccccc1 (stereo not given) | 39.4 | x | x | x | x | x | x
SMILES | FAS TE block | p97 ATPase inh | PKD1 kinase inh | SUMO HTRF inh | DTT redox prof | Furin inh | FAS-TE conf
CCC(Oc1cc(Cl)ccc1Cl)C(=O)N1CCC2(CC1)OCCO2 (stereo not given) | -0.4 | x | x | 1.3 | x | x | x
O=c1[nH]c(O)c(C=Nc2ccc(Cl)c(C(F)(F)F)c2)c(=O)[nH]1 | -2.4 | x | x | -2.1 | x | x | x
Cc1cccc(C)c1-n1nnnc1C(c1ccccc1OC(F)(F)F)N1CCC(n2c(=O)[nH]c3ccccc32)CC1 (stereo not given) | 54.2* | x | x | x | x | x | 22.4
CC1CC2C(C(O)CC3(C)C(O)CCC23)C2(C)CCC(=O)C=C12 (stereo not given) | -9.8 | x | x | x | x | x | x
O=c1[nH]c2ccccc2n1C1CCN(C(c2cc3ccccc3o2)c2nnnn2Cc2ccccc2)CC1 (stereo not given) | 61.3* | x | x | x | x | x | -2.0
O=c1[nH]c2ccccc2n1C1CCN(C(CCc2ccccc2)c2nnnn2C2CCCC2)CC1 (stereo not given) | 20.9 | x | x | x | x | x | x
COc1cccc(C(c2nnnn2Cc2ccccc2)N2CCC(n3c(=O)[nH]c4ccccc43)CC2)c1OC (stereo not given) | 20.3 | x | x | x | x | x | x
O=c1[nH]c2ccccc2n1C1CCN(C(c2cccc3ccccc23)c2nnnn2Cc2ccccc2)CC1 (stereo not given) | 80.2* | x | x | x | x | x | 27.6
O=c1[nH]c2ccccc2n1C1CCN(C(c2ccccc2OC(F)(F)F)c2nnnn2-c2ccc3c(c2)OCCO3)CC1 (stereo not given) | 82.6* | x | x | x | x | x | 19.0
CCOC(=O)[C@]12Cc3cc(Cl)ccc3[C@H]1N(C(C)C)C(=O)c1ccccc12 | 67.6* | x | x | x | x | x | 11.0
CCOC(=O)[C@]12Cc3cc(Cl)ccc3[C@H]1N(CC(=O)OC)C(=O)c1ccccc12 | 55.4* | x | x | x | x | x | 28.1
COc1cc(CNCCc2c[nH]c3ccccc23)cc(OC)c1 | -7.4 | x | x | 3.7 | x | x | x
CC(Cc1ccc(O)cc1)NCC(O)c1ccc(O)c(O)c1 (stereo not given) | 1.0 | x | x | x | x | x | x
CC(C)n1c(=O)c(C=Nc2cccc([N+](=O)[O-])c2)c(O)n(CCc2ccccc2)c1=O | 57.2* | -7.2 | 6.6 | -0.9 | -0.3 | 5.7 | 18.2
CCOC(=O)[C@]12Cc3cc(Cl)ccc3[C@H]1N(C)C(=O)c1ccccc12 | 0.2 | x | x | x | x | x | x
Cc1cccc(C)c1-n1nnnc1C(c1cc2ccccc2o1)N1CCC(n2c(=O)[nH]c3ccccc32)CC1 (stereo not given) | 81.4* | x | x | x | x | x | -1.9
COc1ccc(C(c2nnnn2-c2c(C)cccc2C)N2CCC3(CC2)C(=O)NCN3c2ccccc2)cc1 (stereo not given) | 50.5* | x | x | x | x | x | 26.6
O=c1[nH]c2ccccc2n1C1CCN(C(c2ccccc2)c2nnnn2-c2ccc3c(c2)OCCO3)CC1 (stereo not given) | 39.5 | x | x | x | x | x | x
